Measurements taken from PubChem BioAssay (NCATS).
Unmarked numbers belong to inactive results. For some of these results: Entries with a potency or affinity are not part of this list. Active and inactive are the calls of the source. How the calls were made is not given here. Peptide text beside a SMILES is read from it.

Settings: Ebola virus entry assay, green fluorescence channel
Wherever efficacy is given: 0% is about no effect.

Structure (SMILES) | efficacy [%]
COc1ccc([C@@H]2Sc3ccccc3NC(=O)[C@@H]2O)cc1 | -10.4
OCc1ccccc1O | -17.7
CO/N=C(\C(=O)O)c1csc(NC(=O)CCl)n1 | 7.58
CCOC(=O)[C@H](CCc1ccccc1)N[C@@H](C)C(=O)N1C(=O)N(C)C[C@H]1C(=O)O | -14.8
Oc1cccc2[nH]ccc12 | 14.5
O=c1[nH]c2cc(C(F)(F)F)c(N3CCOCC3)cc2n(CP(=O)(O)O)c1=O | -34.7
C[C@H]1NCc2cc(-c3ccc4c(=O)c(C(=O)O)cn(C5CC5)c4c3OC(F)F)ccc21 | -19.7
O=S(=O)(c1cccc2cnccc12)N1CCCNCC1 | -11.7
O=C(O)CCc1nc(-c2ccccc2)c(-c2ccccc2)o1 | 18.2
CC(=C(CCOC(=O)C(C)C)SSC(CCOC(=O)C(C)C)=C(C)N(C=O)Cc1cnc(C)nc1N)N(C=O)Cc1cnc(C)nc1N | -18
Cc1ccc2nc(N)[nH]c(=O)c2c1Sc1ccncc1 | 17.5
CNC1CCCN(c2c(F)cc3c(=O)c(C(=O)O)cn(C4CC4)c3c2OC)C1 (centres undefined) | -29.7
O=C(O)c1cccc(-c2noc(-c3ccccc3F)n2)c1 | 13.1
C[C@]12C=CC(=O)C=C1CC[C@H]1[C@@H]3C[C@@H](O)[C@](O)(C(=O)CO)[C@@]3(C)C[C@H](O)[C@@]12F | 17
Cc1cc(NC(=O)C2=C(O)c3ccccc3S(=O)(=O)N2C)no1 | -7.71
COC(=O)C1=C(C)NC(C)=C(C(=O)OC)C1c1ccccc1[N+](=O)[O-] | 16.8
COc1nc(C)nc(Cl)c1NC1=NCCN1 | -23.1
CCOCC(O)COc1ccc(NC(=O)CC[S+](C)C)cc1 (centres undefined) | -21.6
CC(C)[C@@H]1CC[C@@H](C)CC1=O | -22.8
CC(=O)O[C@H]1C[C@@H]2CC[C@@H]3[C@H](CC[C@@]4(C)[C@H]3C[C@H]([N+]3(C)CCCCC3)[C@@H]4OC(C)=O)[C@@]2(C)C[C@@H]1N1CCCCC1 | -18
O=C(O)CP(=O)(O)O | -15.3
Cc1c(Cl)cccc1Nc1ccccc1C(=O)O | 13.8
CCCCCOc1ccc(C2SC(=O)NC2=O)cc1OCC (centres undefined) | 24.1
NS(=O)(=O)c1cc2c(cc1Cl)CN(C1CCCCC1)C2=O | 30.3
O=C(O)c1ccc(OCCCOc2ccc(C(=O)O)cc2)cc1 | 11.3

Settings: Ebola virus entry assay, blue channel fluorescence

Structure (SMILES) | outcome
CNC(=O)Oc1ccc2c(c1)[C@]1(C)CCN(C)[C@@H]1N2C | inactive
CC[N+]1(CC)CCC(=C(c2ccccc2)c2ccccc2)C1C (centres undefined) | inactive
CCCc1nc(C)c2c(=O)[nH]c(-c3cc(S(=O)(=O)N4CCN(CC)CC4)ccc3OCC)nn12 | inactive
FC(F)(F)C(F)(F)C(F)(F)C(F)(F)C(F)(F)C(F)(F)C(F)(F)C(F)(F)Br | inactive
C[C@@H]1C[C@H]2[C@@H]3CCC4=CC(=O)C=C[C@]4(C)[C@@]3(F)[C@@H](O)C[C@]2(C)[C@H]1C(=O)CO | inactive
O=C1O[C@H]([C@@H](O)CO)C(O)=C1O | inactive
NCCc1cnc[nH]1 | inactive
CCC(CC)(CC(=O)Nc1cccc(/C=C/c2nc(C3CCC3)cs2)c1)C(=O)O | inactive
CC(C)(C)NCC(O)COc1cccc2c1CCC(=O)N2 (centres undefined) | inactive
COCCOC(=O)C1=C(C)NC(C)=C(C(=O)OC/C=C/c2ccccc2)C1c1cccc([N+](=O)[O-])c1 (centres undefined) | inactive
CC(C)Cc1ccc(C(C)C(=O)OCc2ccccn2)cc1 (centres undefined) | inactive
CC(=O)N[C@@H](CO)C(=O)N[C@@H](CC(=O)O)C(=O)N[C@@H](CCCCN)C(=O)N1CCC[C@H]1C(=O)O (Ac-SDKP-OH) | inactive
Nc1ccc(S(=O)(=O)Nc2nccs2)cc1 | inactive
NNC(=O)CP(=O)(c1ccccc1)c1ccccc1 | inactive
COc1ccc([C@@H]2Sc3ccccc3NC(=O)[C@@H]2O)cc1 | inactive
OCc1ccccc1O | inactive
CO/N=C(\C(=O)O)c1csc(NC(=O)CCl)n1 | inactive
CCOC(=O)[C@H](CCc1ccccc1)N[C@@H](C)C(=O)N1C(=O)N(C)C[C@H]1C(=O)O | inactive
Oc1cccc2[nH]ccc12 | inactive
O=c1[nH]c2cc(C(F)(F)F)c(N3CCOCC3)cc2n(CP(=O)(O)O)c1=O | inactive

Structure (SMILES) | outcome
C[C@H]1NCc2cc(-c3ccc4c(=O)c(C(=O)O)cn(C5CC5)c4c3OC(F)F)ccc21 | inactive
O=S(=O)(c1cccc2cnccc12)N1CCCNCC1 | inactive
O=C(O)CCc1nc(-c2ccccc2)c(-c2ccccc2)o1 | inactive
CC(=C(CCOC(=O)C(C)C)SSC(CCOC(=O)C(C)C)=C(C)N(C=O)Cc1cnc(C)nc1N)N(C=O)Cc1cnc(C)nc1N | inactive
Cc1ccc2nc(N)[nH]c(=O)c2c1Sc1ccncc1 | inactive
CNC1CCCN(c2c(F)cc3c(=O)c(C(=O)O)cn(C4CC4)c3c2OC)C1 (centres undefined) | inactive
O=C(O)c1cccc(-c2noc(-c3ccccc3F)n2)c1 | inactive
C[C@]12C=CC(=O)C=C1CC[C@H]1[C@@H]3C[C@@H](O)[C@](O)(C(=O)CO)[C@@]3(C)C[C@H](O)[C@@]12F | inactive
Cc1cc(NC(=O)C2=C(O)c3ccccc3S(=O)(=O)N2C)no1 | inactive
COC(=O)C1=C(C)NC(C)=C(C(=O)OC)C1c1ccccc1[N+](=O)[O-] | inactive
COc1nc(C)nc(Cl)c1NC1=NCCN1 | inactive
CCOCC(O)COc1ccc(NC(=O)CC[S+](C)C)cc1 (centres undefined) | inactive
CC(C)[C@@H]1CC[C@@H](C)CC1=O | inactive
CC(=O)O[C@H]1C[C@@H]2CC[C@@H]3[C@H](CC[C@@]4(C)[C@H]3C[C@H]([N+]3(C)CCCCC3)[C@@H]4OC(C)=O)[C@@]2(C)C[C@@H]1N1CCCCC1 | inactive
O=C(O)CP(=O)(O)O | inactive
Cc1c(Cl)cccc1Nc1ccccc1C(=O)O | inactive
CCCCCOc1ccc(C2SC(=O)NC2=O)cc1OCC (centres undefined) | inactive
NS(=O)(=O)c1cc2c(cc1Cl)CN(C1CCCCC1)C2=O | inactive
O=C(O)c1ccc(OCCCOc2ccc(C(=O)O)cc2)cc1 | inactive
